# Out of some 5,500 compounds screened, about 2,000 (36%) were called active. Inconclusive results (about 18%) are left out. This is one part of the list. A number with no mark means an inactive call. Rule as the data show it: active = normalized growth mostly below about 0.91 (no sharp cut-off); inconclusive = no clear call, values can overlap the other calls; inactive = mostly above about 0.92.
# Assay: chemical genetic growth profiling, strain panel (AID 1159580);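 also: tested at 20 µM; growth read once vehicle control cultures reached saturation at 30 °C; 1 = growth at the plate median or of vehicle wells; lower values mean less growth of the strain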
# Details: growth OD
structure (smiles),measurement,setting,value
O=[N+]([O-])c1ccc(O)c([N+](=O)[O-])c1,normalized growth,"S. cerevisiae deletion strains, locus YKL009W, strain mrt4, active compounds read low",0.249 (active)
same,normalized growth,"S. cerevisiae deletion strains, locus YKL068W, active compounds read low",0.354 (active)
same,normalized growth,"S. cerevisiae deletion strains, locus YKL085W, strain MDH1 (second series), active compounds read low",0.192 (active)
same,normalized growth,"S. cerevisiae deletion strains, locus YKL085W, strain MDH1, active compounds read low",0.192 (active)
same,normalized growth,"S. cerevisiae deletion strains, locus YKL160W, strain elf1, active compounds read low",0.87 (active)
same,normalized growth,"S. cerevisiae deletion strains, locus YKL190W, strain CNB1, active compounds read low",0.795 (active)
same,normalized growth,"S. cerevisiae deletion strains, locus YKR001C, strain vps1, active compounds read low",0.691 (active)
same,normalized growth,"S. cerevisiae deletion strains, locus YKR026C, strain gcn3, active compounds read low",0.77 (active)
same,normalized growth,"S. cerevisiae deletion strains, locus YKR091W, strain srl3, active compounds read low",0.808 (active)
same,normalized growth,"S. cerevisiae deletion strains, locus YLL001W, strain dnm1, active compounds read low",0.793 (active)
same,normalized growth,"S. cerevisiae deletion strains, locus YLL026W, active compounds read low",0.816 (active)
same,normalized growth,"S. cerevisiae deletion strains, locus YLL041C, strain sdh2, active compounds read low",0.82 (active)
same,normalized growth,"S. cerevisiae deletion strains, locus YLR027C, strain aat2, active compounds read low",0.819 (active)
same,normalized growth,"S. cerevisiae deletion strains, locus YLR039C, strain RIC1, active compounds read low",0.841
same,normalized growth,"S. cerevisiae deletion strains, locus YLR058C, strain SHM2, active compounds read low",0.802 (active)
same,normalized growth,"S. cerevisiae deletion strains, locus YLR102C, strain apc9, active compounds read low",0.691 (active)
same,normalized growth,"S. cerevisiae deletion strains, locus YLR113W, strain HOG1, active compounds read low",0.214 (active)
same,normalized growth,"S. cerevisiae deletion strains, locus YLR221C, strain rsa3, active compounds read low",0.786 (active)
same,normalized growth,"S. cerevisiae deletion strains, locus YLR258W, strain gsy2, active compounds read low",0.843 (active)
same,normalized growth,"S. cerevisiae deletion strains, locus YLR262C, strain YPT6 (second series), active compounds read low",0.833 (active)
same,normalized growth,"S. cerevisiae deletion strains, locus YLR262C, strain YPT6, active compounds read low",0.932
same,normalized growth,"S. cerevisiae deletion strains, locus YLR268W, strain sec22, active compounds read low",0.736 (active)
same,normalized growth,"S. cerevisiae deletion strains, locus YLR320W, strain mms22, active compounds read low",0.807 (active)
same,normalized growth,"S. cerevisiae deletion strains, locus YLR330W, strain CHS5, active compounds read low",0.733 (active)
same,normalized growth,"S. cerevisiae deletion strains, locus YLR342W, strain FKS1 (second series), active compounds read low",0.851
same,normalized growth,"S. cerevisiae deletion strains, locus YLR342W, strain FKS1, active compounds read low",0.855 (active)
same,normalized growth,"S. cerevisiae deletion strains, locus YLR357W, strain rsc2, active compounds read low",0.855
same,normalized growth,"S. cerevisiae deletion strains, locus YLR370C, strain arc18, active compounds read low",0.814 (active)
same,normalized growth,"S. cerevisiae deletion strains, locus YLR371W, strain rom2, active compounds read low",0.718 (active)
same,normalized growth,"S. cerevisiae deletion strains, locus YLR384C, strain iki3, active compounds read low",0.798 (active)
same,normalized growth,"S. cerevisiae deletion strains, locus YLR418C, strain cdc73, active compounds read low",0.661 (active)
same,normalized growth,"S. cerevisiae deletion strains, locus YML016C, strain PPZ1, active compounds read low",0.79 (active)
same,normalized growth,"S. cerevisiae deletion strains, locus YML032C, strain rad52, active compounds read low",0.697 (active)
same,normalized growth,"S. cerevisiae deletion strains, locus YML120C, strain ndi1, active compounds read low",0.781 (active)
same,normalized growth,"S. cerevisiae deletion strains, locus YML124C, strain tub3, active compounds read low",0.701 (active)
same,normalized growth,"S. cerevisiae deletion strains, locus YMR058W, strain fet3, active compounds read low",0.793 (active)
same,normalized growth,"S. cerevisiae deletion strains, locus YMR078C, strain ctf18, active compounds read low",0.68 (active)
same,normalized growth,"S. cerevisiae deletion strains, locus YMR125W, strain sto1, active compounds read low",0.898
same,normalized growth,"S. cerevisiae deletion strains, locus YMR129W, active compounds read low",0.77 (active)
same,normalized growth,"S. cerevisiae deletion strains, locus YMR205C, strain PFK2, active compounds read low",0.852 (active)
same,normalized growth,"S. cerevisiae deletion strains, locus YMR223W, strain ubp8, active compounds read low",0.776 (active)
same,normalized growth,"S. cerevisiae deletion strains, locus YMR231W, strain pep5, active compounds read low",0.761 (active)
same,normalized growth,"S. cerevisiae deletion strains, locus YMR263W, strain SAP30, active compounds read low",0.783 (active)
same,normalized growth,"S. cerevisiae deletion strains, locus YMR307W, strain GAS1, active compounds read low",0.819
same,normalized growth,"S. cerevisiae deletion strains, locus YNL067W, strain RPL9B, active compounds read low",0.779 (active)
same,normalized growth,"S. cerevisiae deletion strains, locus YNL071W, strain lat1, active compounds read low",0.826 (active)
same,normalized growth,"S. cerevisiae deletion strains, locus YNL128W, strain TEP1, active compounds read low",0.842 (active)
same,normalized growth,"S. cerevisiae deletion strains, locus YNL153C, strain GIM3, active compounds read low",0.786 (active)
same,normalized growth,"S. cerevisiae deletion strains, locus YNL183C, strain NPR1, active compounds read low",0.179 (active)
same,normalized growth,"S. cerevisiae deletion strains, locus YNL209W, strain ssb2, active compounds read low",0.829 (active)
same,normalized growth,"S. cerevisiae deletion strains, locus YNL233W, strain BNI4, active compounds read low",0.75 (active)
same,normalized growth,"S. cerevisiae deletion strains, locus YNL248C, strain rpa49, active compounds read low",0.937
same,normalized growth,"S. cerevisiae deletion strains, locus YNL250W, strain rad50, active compounds read low",0.265 (active)
same,normalized growth,"S. cerevisiae deletion strains, locus YNL271C, strain bni1, active compounds read low",0.31 (active)
same,normalized growth,"S. cerevisiae deletion strains, locus YNL298W, strain CLA4, active compounds read low",0.251 (active)
same,normalized growth,"S. cerevisiae deletion strains, locus YNL307C, strain MCK1, active compounds read low",0.635 (active)
same,normalized growth,"S. cerevisiae deletion strains, locus YNL322C, strain KRE1 (second series), active compounds read low",0.651 (active)
same,normalized growth,"S. cerevisiae deletion strains, locus YNL322C, strain KRE1, active compounds read low",0.798 (active)
same,normalized growth,"S. cerevisiae deletion strains, locus YNR049C, strain mso1, active compounds read low",0.779 (active)
same,normalized growth,"S. cerevisiae deletion strains, locus YNR052C, strain pop2, active compounds read low",0.728 (active)
same,normalized growth,"S. cerevisiae deletion strains, locus YOL006C, strain TOP1, active compounds read low",0.9
same,normalized growth,"S. cerevisiae deletion strains, locus YOL012C, strain htz1",0.683
same,normalized growth,"S. cerevisiae deletion strains, locus YOL147C, strain pex11, active compounds read low",0.693 (active)
same,normalized growth,"S. cerevisiae deletion strains, locus YOR001W, strain rrp6, active compounds read low",0.841 (active)
same,normalized growth,"S. cerevisiae deletion strains, locus YOR061W, strain CKA2, active compounds read low",0.819 (active)
same,normalized growth,"S. cerevisiae deletion strains, locus YOR069W, strain VPS5, active compounds read low",0.759 (active)
same,normalized growth,"S. cerevisiae deletion strains, locus YOR070C, strain gyp1, active compounds read low",0.836 (active)
same,normalized growth,"S. cerevisiae deletion strains, locus YOR080W, strain dia2, active compounds read low",0.812 (active)
same,normalized growth,"S. cerevisiae deletion strains, locus YOR083W, strain WHI5, active compounds read low",0.831 (active)
same,normalized growth,"S. cerevisiae deletion strains, locus YOR106W, strain vam3, active compounds read low",0.87
same,normalized growth,"S. cerevisiae deletion strains, locus YOR136W, strain idh2, active compounds read low",0.845 (active)
same,normalized growth,"S. cerevisiae deletion strains, locus YOR144C, strain elg1, active compounds read low",0.709 (active)
same,normalized growth,"S. cerevisiae deletion strains, locus YOR184W, strain ser1, active compounds read low",0.799 (active)
same,normalized growth,"S. cerevisiae deletion strains, locus YOR231W, strain MKK1, active compounds read low",0.266 (active)
same,normalized growth,"S. cerevisiae deletion strains, locus YOR265W, strain rbl2, active compounds read low",0.832 (active)
same,normalized growth,"S. cerevisiae deletion strains, locus YOR270C, strain vph1, active compounds read low",0.901
same,normalized growth,"S. cerevisiae deletion strains, locus YOR290C, strain snf2, active compounds read low",0.826 (active)
same,normalized growth,"S. cerevisiae deletion strains, locus YOR316C, strain cot1, active compounds read low",0.726 (active)
same,normalized growth,"S. cerevisiae deletion strains, locus YPL051W, strain arl3, active compounds read low",0.843 (active)
same,normalized growth,"S. cerevisiae deletion strains, locus YPL055C, strain LGE1, active compounds read low",0.753 (active)
same,normalized growth,"S. cerevisiae deletion strains, locus YPL078C, strain atp4, active compounds read low",0.737 (active)
same,normalized growth,"S. cerevisiae deletion strains, locus YPL106C, strain sse1, active compounds read low",0.736 (active)
same,normalized growth,"S. cerevisiae deletion strains, locus YPL240C, strain hsp82, active compounds read low",0.813 (active)
same,normalized growth,"S. cerevisiae deletion strains, locus YPL241C, strain CIN2, active compounds read low",0.812 (active)
same,normalized growth,"S. cerevisiae deletion strains, locus YPL256C, strain CLN2, active compounds read low",0.256 (active)
same,normalized growth,"S. cerevisiae deletion strains, locus YPR119W, strain clb2, active compounds read low",0.697 (active)
same,normalized growth,"S. cerevisiae deletion strains, locus YPR141C, strain kar3, active compounds read low",0.309 (active)
same,normalized growth,"S. cerevisiae deletion strains, locus YPR163C, strain tif3, active compounds read low",0.656 (active)
same,normalized growth,"S. cerevisiae deletion strains, locus YPR167C, strain met16, active compounds read low",0.719 (active)
same,normalized growth,"S. cerevisiae deletion strains, strain wtn01, active compounds read low",0.755 (active)
same,normalized growth,"S. cerevisiae strains, strain wild type, active compounds read low",0.799 (active)

# From PubChem BioAssay AID1159580 (chemical genetic matrix, 2015)
